Source: PubChem BioAssay (National Center for Advancing Translational Sciences (NCATS))
GLP1R ag: activates the human GLP-1 receptor; P43220; HEK293 GLP-1R CRE-luciferase, luminescence, 4-6 h; cells express a hypersensitive GLP-1R form; Potency, µM (titrated, usually from 45.6 µM), for inactives: at the top dose activation, usual class: activators; 380,000 compounds, 0.007% hits; AID 624172; also: % of control where 0% means no effect
Target sequence (P43220 whole entry, looked up): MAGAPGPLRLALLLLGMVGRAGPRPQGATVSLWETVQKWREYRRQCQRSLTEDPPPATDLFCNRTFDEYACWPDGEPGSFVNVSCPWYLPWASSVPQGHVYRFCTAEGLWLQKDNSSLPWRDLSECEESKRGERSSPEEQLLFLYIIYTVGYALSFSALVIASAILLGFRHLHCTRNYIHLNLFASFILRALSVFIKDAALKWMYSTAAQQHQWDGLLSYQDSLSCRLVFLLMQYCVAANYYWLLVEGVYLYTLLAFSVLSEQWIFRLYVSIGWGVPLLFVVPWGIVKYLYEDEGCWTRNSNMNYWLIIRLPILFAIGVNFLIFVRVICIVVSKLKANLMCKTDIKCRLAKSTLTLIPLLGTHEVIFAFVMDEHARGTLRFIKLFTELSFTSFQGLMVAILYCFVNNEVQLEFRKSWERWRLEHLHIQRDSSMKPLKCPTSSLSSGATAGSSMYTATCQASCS
GLP1R inv ag: GLP-1 receptor (human) inverse agonism. P43220. HEK293 GLP-1R CRE-luciferase, luminescence, 24 h; GLP-1R form is constitutively active. Potency, µM (titrated, usually from 38.3 µM), without a hit: at the top dose activity change, negative = inhibition, actives largely listed as inhibitors. 410,000 compounds, 1.6% hits. AID 624417; also: % is scaled to controls: 0 for no effect and ±100 for the full control effect; nearly all actives have a fitted effect of over 55% in size
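GLP-1R inverse agonism mode: basal reporter luminescence in engineered HEK293 cells measured after one day of compound exposure at 37 deg C, with a 12 min room-temperature detection step.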
GLP1R cytotox: cytotoxic in the GLP-1 receptor inverse agonist counter-screen; HEK293 cAMP-luciferase reporter cells, luminescence, 24 h; Potency, µM (top dose mostly 38.3 µM), for inactives: at the top dose activity change, negative = inhibition, usual class: inhibitors; 410,000 compounds, 0.13% hits; AID 624418;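 also: loss of luciferase light is scored as toxicity; % is scaled to controls: 0 for no effect and ±100 for the full control effect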
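Luminescence readout: signal drop marks cytotoxicity. Plated cells grew 12 h at 37 °C, 5% CO2, received 23 nL compound for 24 h, then got luciferase reagent, read after 12 min at RT.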
BRCA1 expr act: activators of BRCA1 expression. MCF7-BRCA1-FFLuc reporter, luminescence, 48 h; response scale: scaled: vehicle 0%, 10 µM genistein 100%. Potency, µM (series often up to 46.1 µM), inactives show at the top dose activation, most hits filed as activators. 380,000 compounds, 1.1% hits. AID 624202; also: nearly all actives have a fitted effect of over 80% in size
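Compounds are tested at multiple concentrations on MCF7 BRCA1-luciferase reporter cells seeded at 2000 per well; after 48 h, a single luminescence end-point is taken and curves fitted to the normalized data.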
Starred values were filed as active, the others as inactive; ? = inconclusive; · = no result shown; [ ] = dose if it differs, or a comment. Most compounds without a hit are left out; they make up all but 2.6% or so of the library. Calls follow the shape of the dose curve; as a rule, active = well fitted curve in the direction sought with a large enough effect; inconclusive = small, poorly fitted or top-dose-only effect, or another doubt; inactive = no such curve, though single readings can be large; an effect the other way counts as inactive or inconclusive. Potency is read from the fitted curve at half-maximal effect.

SMILES	GLP1R ag	GLP1R inv ag	GLP1R cytotox	BRCA1 expr act
OC(Cc1cccc(Br)c1)c1ncc(-c2cccc(C(F)(F)F)c2)[nH]1 (centres undefined)	-5%	?	?	-42%
CC(C)CCC(=O)OC1CCC2C3CCC4=CC(=O)CC[C@]4(C)C3CC[C@]12C (some centres undefined)	-4%	·	·	·
CC(=O)n1c(Cl)c(NC(=O)CCl)c2ccccc21	0%	?	?	-73%
O=C(c1cc(-c2ccc(Cl)cc2)n(-c2ccc(Cl)cc2Cl)n1)N1CCOCC1	0%	-13%	-7%	-51%
CCC(C)NCCOCCOc1ccc(Cl)c2ccccc12 (centres undefined)	-2%	1.6µM*	?	-105%
CCC1CC2CC3c4[nH]c5ccc(OC)cc5c4CCN(C2)C13 (centres undefined)	2%[96 µM]	·	·	·
CCC(C)NCCOc1ccc(C(C)(C)c2ccccc2)cc1 (centres undefined)	9%	5µM*	?	-26%
CN(C)CCN(CC1CCCN(Cc2ccccc2F)C1)C(=O)Cc1ccccc1F (centres undefined)	-4%	10µM*	-21%	-33%
O=C1c2cccc3cccc(c23)C(=O)N1CCN1CCN(CC(O)COCc2ccc(Cl)cc2)CC1 (centres undefined)	-23%	?	?	-60%
Cc1ccc2nc(-c3ccncc3)cc(C(=O)N3CCC4(CC3)OCCO4)c2c1	-5%	2%	8%	-10%
COc1ccc2c(c1)CC/C(=C/c1ccccn1)C2=O	-1%	-14%	?	13µM*
Cc1ccc(-n2c(=S)[nH]c3ccccc3c2=O)cc1F	-3%	-23%	-12%	?
CN(CC(=O)Nc1cccc(S(=O)(=O)N2CCOCC2)c1)CC(=O)Nc1ccc(Cl)c(C(F)(F)F)c1	-18%	?	?	-74%
CN[C@H]1C[C@@H](N)[C@H](O)[C@@H](O[C@@H]2O[C@H](CO)[C@H](O)[C@@H]3O[C@]4(O[C@@H]23)O[C@H]([C@@H](N)CO)[C@H](O)[C@@H](O)[C@H]4O)[C@@H]1O	-4%	·	·	·
CN(C)C(Cc1ccccc1)C(=O)c1ccccc1 (centres undefined)	15%	10%	4%	4%
CCOC(=O)C1(c2ccccc2)CCN(CCC(=O)Nc2ccc(OC)cc2)CC1	12%	?	-22%	6%
CCOC(=O)c1c(-c2ccc(OC)cc2)oc2ccc(OC(=O)N(C)C)cc12	6%	5.6µM*	-8%	-59%
COc1cc(/C=C2/CC/C(=C/c3ccc(O)c(OC)c3)C2=O)ccc1O	5%	?	?	-46%
C[C@@H]1O[C@@H](O[C@@H]2C=C3CC[C@@H]4[C@@H](CC[C@]5(C)[C@H](c6ccc(=O)oc6)CC[C@@]45O)[C@@]3(C)CC2)[C@H](O)[C@H](O)[C@H]1O	·	·	·	-67%
CC[C@@]1(C(=O)OC)N[C@H](CN(C)C(=O)Nc2ccc(OC)cc2)[C@@H]2C(=O)N(Cc3ccccc3)C(=O)[C@@H]21	0%	11%	-12%	10µM*
CN(C)C(=O)Oc1ccc(OC(=O)c2ccccc2)cc1	-3%	34%	-9%	10%
O=c1c2ccccc2[nH]c(=S)n1-c1ccc2c(c1)OCCO2	-7%	7%	-4%	10µM*
CC1CCC(C(C)C)C(OC(=O)Cn2c(COc3ccccc3)[n+](C)c3ccccc32)C1 (centres undefined)	-5%	?	?	-75%
CCOc1cc(CNCCc2c[nH]c3ccccc23)cc(Cl)c1OC	2%	11µM*	?	-63%
C[C@@H]1CN([C@H](C)CO)C(=O)c2cc(NC(=O)Nc3ccc(C(F)(F)F)cc3)ccc2O[C@H]1CN(C)S(=O)(=O)c1cccs1	-4%	?	?	-52%
SMILES	GLP1R ag	GLP1R inv ag	GLP1R cytotox	BRCA1 expr act
O=C(C1CC(c2ccc(F)cc2)=NO1)N1CCC2(CC1)OCCO2 (centres undefined)	0%	6%	6%	7.9µM*
Nc1ccc2ccccc2c1	0%	5%	0%	24%
CN(C)CCC1(C2=CCCC2)CC/C(=C/c2ccc(Cl)cc2)C1=O (centres undefined)	-8%	?	?	-90%
CCCCN1CCC(O)(c2ccccc2)C(C(=O)c2ccccc2)C1 (centres undefined)	-6%	10%	1%	-20%
CCOC(=O)C1(c2ccccc2)CCN(CC(=O)Nc2ccc(C)cc2)CC1	15%	8.9µM*	-10%	-10%
C[C@H]1[C@@H](OS(=O)(=O)O)C[C@@H]2C[C@H]([C@@H](O)c3cc(=O)[nH]c(=O)[nH]3)NC3=NC[C@H]1N32	-10%	2.5µM*	·	-74%
COc1ccc(OC)c2sc(N(CCCN(C)C)C(=O)CCS(=O)(=O)c3ccccc3)nc12	-27%	?	10µM*	-85%
COc1ccc(C[C@H](C)NC[C@@H](O)c2ccc(O)c(NC=O)c2)cc1	?	41%	-1%	-12%
CCC1C(c2ccccc2)N(C)C(c2ccccc2)CC1(O)c1ccccc1 (centres undefined)	0%	2.5µM*	?	-63%
O=C(CSc1nnc(NC(=O)c2ccccc2F)s1)NCc1ccc(F)cc1	-5%	-15%	4%	5µM*
CN1C(=O)c2ccccc2Sc2ccc(NC(=O)N3CCN(c4ccccc4)CC3)cc21	·	?	-20%	·
CC1CCN(C(=O)N2c3ccccc3Sc3ccccc32)CC1	15%	2µM*	-9%	-63%
CCOC(=O)c1c(C=O)c2ccccc2n1Cc1ccccc1	25%	10µM*	-5%	36%
Cc1cccc(OP(N)(=O)Oc2cccc(C)c2C)c1C	6%	11µM*	-4%	-1%
COc1cc(C(C)=O)ccc1OCc1cc(C(=O)N(C)CCC2CCCCO2)no1 (centres undefined)	9%	20%	-5%	3.5µM*
COc1cc(CC(C)N)c(OC)cc1Br (centres undefined)	-4%	·	·	·
O=C(Nc1cccc(C(F)(F)F)c1)OC1CN2CCC1CC2 (centres undefined)	11%	?	3%	3%
O=C(NCc1cccnc1)/C(=C\c1ccc(-c2ccc(Br)cc2)o1)S(=O)(=O)c1ccccc1	-39%	1.8µM*	?	-92%
CCc1c(C2(O)CCCCC2)[nH]c2ccc(C(F)(F)F)cc12	8%	2.2µM*	?	-13%
C[C@@H]1CN([C@@H](C)CO)S(=O)(=O)c2ccc(Br)cc2O[C@H]1CN(C)C(=O)Nc1ccc(C(F)(F)F)cc1	0%	7.9µM*	-8%	-36%
[Hg+][c]1ccccc1	-8%	·	·	-44%
OC(c1cccc(Cl)c1)(c1cccc(Cl)c1)C1CN2CCC1CC2 (centres undefined)	10%	4µM*	?	-105%
CCN1CCN(c2ncc(C(=O)Nc3cc(Cl)ccc3OC)c3ccccc23)CC1	2%	1.8µM*	?	-91%
